# Most compounds without a hit are left out; they make up all but 3.3% or so of the library.
# PNC assembly inh – inhibitors of perinucleolar compartment assembly; PC3M PTB-GFP, PNC prevalence imaging, 16 h; hits give low values; actives 3.1% (n = 140,000); activity change (PNC), negative = inhibition, % at 10 µM;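 active means readout at or below -70, meaning at least 70% loss of cells showing the perinucleolar compartment, a nuclear body marking cancer cells; inconclusive means readout between -30 and a set limit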;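 further: plate controls were DMSO wells for no effect and camptothecin positive control wells for full effect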
#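 Compounds are pinned in duplicate onto adhered PC3M cells stably expressing GFP-tagged PTB and incubated 16 h at 37 C. Cells are then fixed, nuclei stained with Hoechst, and PNC-positive cells counted.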
# HTT cytoprotect – Huntington cell model cytoprotection by ATP luminescence | PC12 HTT-Q103 induced, cytoprotection, ATP luminescence, 40 h | Potency, µM (series often up to 56.4 µM), without a hit: cytoprotection (ATP increase), hits mostly activators | actives 0.14% (n = 230,000); further: potency means the concentration at half of the fitted maximal effect; % of control where 0% means no effect; nearly all actives have a fitted effect of over 45% in size
#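 Quantitative HTS on tebufenozide-induced (100 nM) PC12 cells expressing HTTQ103 exon 1–GFP; compounds tested as a concentration series; survival measured via cellular ATP.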
# IMPase inh – cell-permeable inhibitors of inositol monophosphatase (IMPase); CHO-M1 cells, IP1 accumulation, HTRF TR-FRET ratio; inhibition (IP1 accumulation), % at 46.1 µM; 120,000 tested, under 10 active; AID 901; active means well fitted curve in the direction sought with a large enough effect in the signal ratio, not every such curve was filed as active; inconclusive means small, poorly fitted or top-dose-only effect, or a change in a side signal; inactive means no such curve, though single readings can be large or run the other way; the % refers to the signal ratio;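 further: cells stimulated with carbachol in lithium chloride buffer; plate controls were DMSO basal wells for no effect and reference inhibitor wells for full effect; higher means more IMPase inhibition seen as more IP1 and lower FRET ratio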
# Target sequence (P97697 whole entry, looked up): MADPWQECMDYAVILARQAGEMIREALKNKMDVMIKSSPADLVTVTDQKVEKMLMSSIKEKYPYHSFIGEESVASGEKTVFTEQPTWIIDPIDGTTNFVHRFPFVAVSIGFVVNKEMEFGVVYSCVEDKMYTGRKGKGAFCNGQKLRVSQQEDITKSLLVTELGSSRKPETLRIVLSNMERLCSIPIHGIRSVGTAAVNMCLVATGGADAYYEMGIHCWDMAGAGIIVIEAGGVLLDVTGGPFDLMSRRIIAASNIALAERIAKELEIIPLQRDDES
#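 CHO-M1 cells (CHO stably expressing M1 receptor), compound up to 46 uM final, stimulated with carbachol (50 uM as added) in buffer with 50mM LiCl, pH 7.4, 30 min at 37C. Cytosolic IP1 read by TR-FRET; AC50 from Hill fits.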
# 12-hLO inh – inhibitors of human 12-lipoxygenase (ALOX12) | Potency, µM (highest dose often 57.1 µM), inactives show at the top dose activity change, negative = inhibition, usual class: inhibitors | purified 12-hLO, xylenol orange hydroperoxide absorbance | P18054 | actives 0.12% (n = 150,000); further: potency means the concentration at half of the fitted maximal effect; on the % scale 0 is the no-effect control and ±100 the full control effect; nearly all actives have a fitted effect of over 55% in size
#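 Lipoxygenase turnover measured by absorbance at 573 and 405 nm after Fe-XO development. Human 12hLO 150 nM, arachidonate 40 uM, pH 7.0 Hepes buffer with detergent; 15 min compound preincubation, 30 min reaction.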
# NPSR antagonist – neuropeptide S receptor (human) antagonism, cAMP. CHO-NPSR cells, cAMP TR-FRET, antagonist mode. Q6W5P4. Potency, µM (highest dose often 38.3 µM), for inactives: top-dose activity change, negative = inhibition, hits mostly inhibitors. actives 1% (n = 220,000); further: potency means the concentration at half of the fitted maximal effect; on the % scale 0 is the no-effect control and ±100 the full control effect; nearly all actives have a fitted effect of over 50% in size
# Target sequence (Q6W5P4 whole entry, looked up): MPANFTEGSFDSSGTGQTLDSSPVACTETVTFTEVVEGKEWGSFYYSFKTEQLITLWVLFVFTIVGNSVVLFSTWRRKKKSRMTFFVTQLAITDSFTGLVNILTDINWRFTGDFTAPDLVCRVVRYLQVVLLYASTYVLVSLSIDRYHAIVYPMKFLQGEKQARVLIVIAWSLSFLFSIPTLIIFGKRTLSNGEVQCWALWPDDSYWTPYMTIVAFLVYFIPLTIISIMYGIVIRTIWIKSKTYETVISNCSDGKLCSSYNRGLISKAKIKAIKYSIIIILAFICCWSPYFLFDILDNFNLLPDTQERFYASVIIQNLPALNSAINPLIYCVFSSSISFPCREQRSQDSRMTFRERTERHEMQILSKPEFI
# HTT aggregate – inhibitors of mutant huntingtin aggregate formation in PC12 cells | actives 1.1% (n = 220,000) | AID 1688 | Potency, µM (doses to about 46.1 µM), for the others: top-dose activity change, negative = inhibition, most hits filed as inhibitors | PC12 HttQ103-GFP aggregates, Acumen cytometry, 40 h; further: potency means the concentration at half of the fitted maximal effect; on the % scale 0 is the no-effect control and ±100 the full control effect; nearly all actives have a fitted effect of over 60% in size
#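 Aggregates are detected as GFP objects 1–25 µm with signal 6 STDEV over background in lysates of induced PC12 cells. These carry Huntingtin exon 1 with 103 glutamines fused to GFP under an ecdysone promoter; compounds titrated.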
# An asterisk follows results filed as active; ? = inconclusive; / = no result given; [ ] = another dose, or the depositor's remark. Unless noted, the call rests on the fitted dose curve; in most records, active means well fitted curve in the direction sought with a large enough effect; inconclusive means small, poorly fitted or top-dose-only effect, or another doubt; inactive means no such curve, though single readings can be large; an effect the other way counts as inactive or inconclusive.
SMILES,PNC assembly inh,HTT cytoprotect,IMPase inh,12-hLO inh,NPSR antagonist,HTT aggregate
O=C(CSc1nnc(Cn2c(=O)sc3ccccc32)n1-c1ccccc1)NCC1CCCO1 (stereo not drawn),-108.4*,-4.1%,-0.3,11.2%,-9.9%[46.1 µM],-21.7%
COC(=O)CSC(C)C(=O)Nc1nnc(C(C)C)s1 (stereo not drawn),/,3.16µM*,/,/,-32.0%,-5.2%
COCC(=O)N1CCC[C@@]2(CCN(Cc3ccccc3)C2)C1,/,23.7%,/,-1.2%,/,/
CC1(C)CC(=O)C2=C(C1)N(Cc1ccco1)C(=O)C2(NC(=O)C1CCCCC1)C(F)(F)F (stereo not drawn),25.2,-4.1%,3.4,-7.6%,-20.3%[46.1 µM],5.62µM*
CCOC(=O)c1sc(=NC(=O)c2ccc(OC(C)C)cc2)n(C)c1C,/,-15.5%,/,/,5.01µM*,-1.8%
Cc1sc(NC(=O)c2ccco2)nc1-c1ccc2c(c1)CC(C)N2C(=O)C1CC1 (stereo not drawn),11.2,-105.2%,6.8,-3.9%,?,15.8µM*
CCC(C)(C)NC(=O)C(c1ccncc1)N(Cc1cccs1)C(=O)Cn1nnc2ccccc21 (stereo not drawn),-0.8,-0.1%,2.4,-1.7%,-25.9%[46.1 µM],9.6%
CCOC(=O)C1(CCCc2ccccc2)CCN(C(=O)C2CCCN(C(N)=O)C2)CC1 (stereo not drawn),/,-33.1%,/,/,-9.6%,2.5%
CCN1/C(=C/c2ccc3cc(C)cc(C)c3[n+]2CC)Sc2cc(C)ccc21,/,-49.6%[10 µM],/,/,-39.9%,?
Cc1ccc(S(=O)(=O)C(C#N)c2nc3ccccc3nc2N2CC(C)OC(C)C2)cc1C (stereo not drawn),-139.2*,-57.5%,-0.3,-5.8%,-16.9%[46.1 µM],-80.2%
CN1C2CCC1CC(OC(=O)c1c[nH]c3ccccc13)C2 (stereo not drawn),-89.0*,1.0%[10 µM],9.8,3.5%,-8.1%[46.1 µM],?
CNC(=O)[C@@H]1O[C@@H](n2cnc3c(NCc4cccc(I)c4)ncnc32)[C@H](O)[C@@H]1O,/,-2.5%[1.9 µM],1.4,-2.1%,/,/
CC(C)c1onc(C(=O)Nc2cccnc2Cl)c1[N+](=O)[O-],/,-8.0%,/,/,19.9%,0.2%
COC(=O)[C@@H](NC(=O)N1CCc2nc(-c3ccccc3)c3c(c2C1)CO[C@@H](C)C3)C(C)C,/,-9.0%[10 µM],/,1.1%[11.4 µM],/,/
CCCN(c1ccc(OCC)cc1)S(=O)(=O)c1ccc2c(c1)CCN2C(=O)CCC(=O)O,55.9,-9.8%,-7.6,1.2%,-14.8%[46.1 µM],0.8%
O=C1CC(SC(=NCc2ccc3c(c2)OCO3)Nc2ccccc2)C(=O)N1 (stereo not drawn),-114.9*,11.0%,0.1,-9.1%,-11.4%[46.1 µM],4.1%
COc1ccccc1C1CCN(c2cc(O)ccc2[N+](=O)[O-])CC1,/,6.5%[10 µM],/,/,26.7%,-3.0%[9.22 µM]
CCN(CC)c1ccc2c(c1)oc(=O)c1c(Cl)cc(=O)oc12,-3.9,-39.7%,-8.5,-12.8%,3.98µM*,12.6µM*
CCOC(=O)C1CCN(C(=O)COc2cccc(C)c2)CC1,-84.8*,-2.1%[10 µM],-6.9,0.6%,-0.9%[46.1 µM],0.9%
Cc1cc(N2CCCC2)n2nc(C)nc2n1,-84.2*,5.6%,/,-0.4%,8.3%,-5.9%
CNC(=O)COC(=O)[C@@H](Nc1ccc(S(=O)(=O)N2CCOCC2)cc1[N+](=O)[O-])C(C)C,-113.4*,27.0%[10 µM],/,-1.6%,5.8%,4.7%
Cc1cccc(S(=O)(=O)C(C#N)c2nc3ccccc3nc2N2CC(C)OC(C)C2)c1 (stereo not drawn),?,-92.9%,-9.6,-13.6%,-5.4%[46.1 µM],-11.8%
O=C1CCCC2=C1C1(CCCC1)N=C(Nc1nc3ccccc3s1)N2,-116.6*,-1.7%[0.074 µM],2.6,-1.9%,?,13.0%
COC(=O)c1c(-c2cccs2)csc1NC(=O)c1cccnc1,-100.0*,-54.0%,3.8,-5.4%,-19.1%[46.1 µM],-9.9%
CC1CCCC(NC2CCCCNC2=O)C1 (stereo not drawn),47.3,6.5%,4.3,-2.3%,-6.0%[46.1 µM],4.3%
SMILES,PNC assembly inh,HTT cytoprotect,IMPase inh,12-hLO inh,NPSR antagonist,HTT aggregate
O=C(CSc1nnnn1-c1ccccc1)CC(=O)Nc1ccc(Cl)cc1,34.7,-26.4%[0.074 µM],-2.0,10µM*,-6.0%[46.1 µM],-27.2%
CC(C)n1cc(/C=C2/NC(=O)N(c3cccc(Cl)c3)C2=O)c2ccccc21,-100.0*,6.6%[10 µM],-2.7,-6.7%,-11.2%[46.1 µM],-18.1%
O=C(NCCc1ccccc1)C1CCN(S(=O)(=O)c2ccc(-n3cnnn3)cc2)CC1,38.2,-2.4%,-1.2,-3.5%,-19.3%[46.1 µM],2.82µM*
COc1nnnc2c1sc1nc(N3CCOCC3)c3c(c12)CC(C)(C)OC3,11.4,1.2%,-0.5,-0.8%,-3.1%[46.1 µM],-1.3%
CN1C[C@@H](C(=O)N[C@]2(C)O[C@]3(O)[C@H]4CCCN4C(=O)[C@H](Cc4ccccc4)N3C2=O)C[C@H]2c3cccc4[nH]cc(c34)C[C@@H]21,/,-19.3%[1.9 µM],6.3,-0.9%,/,/
COc1ccc(OC)c([C@H]2Nc3ccccc3NC3=C2C(=O)CC(C)(C)C3)c1Br,/,4.3%,/,/,/,/
CCC(=O)N1C2=C(c3ccccc3[C@@H]1CC(=O)Nc1ccc3ccccc3c1)[C@@H]1C(=O)N(c3ccccc3)C(=O)[C@@H]1[C@H](C)C2,/,-71.8%[10 µM],/,-0.9%[11.4 µM],/,/
CCOC(=O)N1CCN(C(=O)CN(c2cc(C)ccc2OC)S(=O)(=O)c2ccc(C)cc2)CC1,/,/,2.1,/,/,/
O=C(Cn1ccc2ccccc2c1=O)NCCC(=O)NC1CCN(Cc2ccccc2)CC1,-85.9*,-6.5%,6.3,-1.8%,?,-29.5%
CC(C)n1cc(/C=C2\NC(=O)N(c3cccc(Cl)c3)C2=O)c2ccccc21,55.0,-28.0%,-4.1,-5.5%,-12.0%[46.1 µM],-3.0%
Cc1ccc(OCCN2CCN(c3ncnc4sc(C)c(C)c34)CC2)cc1,?,-27.9%,9.3,-1.4%,-17.0%[46.1 µM],2.51µM*
Cc1sc(NC(=O)c2ccco2)nc1-c1ccccc1,?,0.7%[10 µM],4.0,0.0%,-17.1%[46.1 µM],-16.2%
Cc1ccc(S(=O)(=O)N2CCC(=O)N(CCOCc3cccc(C)c3)CC2)cc1,66.9,/,/,-2.0%,0.9%,-11.1%
COc1ccc2c(c1OC)C(=O)OC2Nc1nc(-c2ccc(-c3ccccc3)cc2)cs1 (stereo not drawn),-123.3*,-45.9%[10 µM],/,-1.9%,-31.5%,1.7%
C=CC[C@H]1CC(Cc2ccccc2)=C[C@H](CC=C)N1,-80.8*,-4.4%[10 µM],/,4.6%,8.2%,12.3%
COc1ccc(-c2c(C(C)=O)c(C)nc3sc4c(c23)NC(c2ccccc2)NC4=O)cc1 (stereo not drawn),26.0,-12.7%,?,10.5%,-16.8%[46.1 µM],0.4%
CC(=O)c1cc(F)c(N2CCN(C(=O)COc3ccc(F)cc3)CC2)cc1C,-100.0*,13.8%[10 µM],1.2,-0.7%,-10.5%[46.1 µM],?
Cc1noc(C)c1CSc1ccc2ccccc2n1,-118.9*,-10.0%,3.9,-0.6%,-16.1%,3.4%
Cc1cc2ccccc2n1CCNC(=O)C(C)C,5.7,-9.1%,1.0,-5.2%,-6.5%[46.1 µM],?
Cc1ccc(C(=O)CSc2n[nH]c(-c3ccco3)n2)cc1C,5.2,13.0%,-15.5,-4.7%,-16.4%[46.1 µM],-10.3%
N#CCCn1c(=O)c(-c2cccs2)nc2cnc(N3CCOCC3)nc21,/,-7.5%,/,/,/,/

# Assay outcomes as filed in PubChem BioAssay.
